# Measurements published in PMC7862700, “An all-to-all approach to the identification of sequence-specific readers for epigenetic DNA modifications on cytosine”.
# Legend:
# Experiment in all cases: DAPPL (digital affinity profiling via proximity ligation, sequencing); 10 mM Tris-HCl pH 7.5, 50 mM NaCl, 1 mM DTT, 4% glycerol, room temperature, 30 min; GST-TFs on glutathione beads, 16-mer random dsDNA library, 0.1% formaldehyde crosslink after washing; high values mean tight binding
# FLI1 = target: T1, FLI1 (Homo sapiens, UniProt Q01543 1-452); settings: protein: recombinant; tags: N-terminal GST; dsDNA, one strand shown
# T1 sequence: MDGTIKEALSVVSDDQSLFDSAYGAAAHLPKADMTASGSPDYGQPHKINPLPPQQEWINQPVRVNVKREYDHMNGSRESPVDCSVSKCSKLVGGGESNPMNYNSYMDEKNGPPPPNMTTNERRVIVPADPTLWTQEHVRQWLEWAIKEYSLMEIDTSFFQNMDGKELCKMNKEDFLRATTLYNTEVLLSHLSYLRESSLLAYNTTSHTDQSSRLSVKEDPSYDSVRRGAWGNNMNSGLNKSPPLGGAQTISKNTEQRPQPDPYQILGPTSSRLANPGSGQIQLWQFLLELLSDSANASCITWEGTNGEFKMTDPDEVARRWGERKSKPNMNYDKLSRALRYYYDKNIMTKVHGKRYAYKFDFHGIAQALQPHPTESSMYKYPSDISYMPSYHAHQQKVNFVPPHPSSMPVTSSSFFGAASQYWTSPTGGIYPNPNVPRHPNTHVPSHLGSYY
# Procedure, shortened: (§1)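 Pools of DNA-barcoded human transcription factors, expressed in yeast as GST fusions on glutathione beads and combined with a tag-only sample, were incubated with 200 nmole of a 16-mer random double-stranded DNA library. Incubation took 30 min at room temperature in Tris/NaCl/DTT/glycerol buffer and was followed by washing, 0.1% formaldehyde crosslinking, proximity ligation (BsaI/T4 ligase, 1 h, 37 °C), PCR amplification and sequencing on an Illumina NextSeq500. Binding signal is the ratio of a hexamer's read frequency for a factor to its frequency for the tag-only sample.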
# ELK1 = target: T2, ELK1 (Homo sapiens, UniProt P19419 1-428); settings: protein: recombinant; tags: N-terminal GST; dsDNA, one strand shown
# T2 sequence: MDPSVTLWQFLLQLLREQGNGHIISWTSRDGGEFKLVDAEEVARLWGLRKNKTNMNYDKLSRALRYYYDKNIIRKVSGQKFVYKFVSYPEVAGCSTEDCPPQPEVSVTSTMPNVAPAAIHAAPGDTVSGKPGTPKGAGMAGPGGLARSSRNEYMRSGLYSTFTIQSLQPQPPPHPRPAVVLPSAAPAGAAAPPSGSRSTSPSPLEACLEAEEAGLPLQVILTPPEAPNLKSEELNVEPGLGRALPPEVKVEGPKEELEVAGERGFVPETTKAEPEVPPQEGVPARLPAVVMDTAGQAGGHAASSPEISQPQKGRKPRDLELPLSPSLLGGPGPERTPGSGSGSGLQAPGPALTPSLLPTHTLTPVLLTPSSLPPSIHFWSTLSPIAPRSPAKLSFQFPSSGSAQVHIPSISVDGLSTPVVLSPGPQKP
# Procedure, shortened: as §1
# GABPA = target: T3, GABPA (Homo sapiens, UniProt Q06546 1-454); settings: protein: recombinant; tags: N-terminal GST; dsDNA, one strand shown
# T3 sequence: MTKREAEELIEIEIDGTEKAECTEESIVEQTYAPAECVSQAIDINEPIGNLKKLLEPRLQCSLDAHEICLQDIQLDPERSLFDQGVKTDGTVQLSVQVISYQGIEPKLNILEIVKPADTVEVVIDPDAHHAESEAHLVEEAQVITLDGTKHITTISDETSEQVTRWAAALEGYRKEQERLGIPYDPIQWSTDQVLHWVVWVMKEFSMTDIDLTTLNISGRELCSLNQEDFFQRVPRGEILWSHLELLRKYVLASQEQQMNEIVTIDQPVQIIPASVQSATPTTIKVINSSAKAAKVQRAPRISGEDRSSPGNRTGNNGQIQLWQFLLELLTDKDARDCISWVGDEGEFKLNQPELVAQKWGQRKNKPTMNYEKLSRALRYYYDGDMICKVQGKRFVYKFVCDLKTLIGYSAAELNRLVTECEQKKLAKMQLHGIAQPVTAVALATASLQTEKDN
# Procedure, shortened: as §1
# ERG = target: T4, ERG (Homo sapiens, UniProt P11308 1-479); settings: protein: recombinant; tags: N-terminal GST; dsDNA, one strand shown
# T4 sequence: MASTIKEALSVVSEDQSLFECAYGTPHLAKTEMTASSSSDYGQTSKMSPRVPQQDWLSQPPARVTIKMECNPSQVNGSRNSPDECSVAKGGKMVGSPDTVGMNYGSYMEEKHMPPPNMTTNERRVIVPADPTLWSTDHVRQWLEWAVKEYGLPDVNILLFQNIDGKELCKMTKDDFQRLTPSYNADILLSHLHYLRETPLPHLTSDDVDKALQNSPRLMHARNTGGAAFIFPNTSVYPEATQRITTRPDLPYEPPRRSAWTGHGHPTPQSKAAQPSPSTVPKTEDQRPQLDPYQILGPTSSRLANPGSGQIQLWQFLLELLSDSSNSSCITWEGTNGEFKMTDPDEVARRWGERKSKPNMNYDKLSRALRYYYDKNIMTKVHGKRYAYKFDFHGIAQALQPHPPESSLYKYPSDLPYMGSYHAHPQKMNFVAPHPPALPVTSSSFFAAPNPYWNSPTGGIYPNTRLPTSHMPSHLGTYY
# Procedure, shortened: as §1
# ELF1 = ELF1 (Homo sapiens, UniProt P32519 1-619); settings: protein: recombinant; tags: N-terminal GST; dsDNA, one strand shown
# Chain of ELF1 (P32519 whole entry): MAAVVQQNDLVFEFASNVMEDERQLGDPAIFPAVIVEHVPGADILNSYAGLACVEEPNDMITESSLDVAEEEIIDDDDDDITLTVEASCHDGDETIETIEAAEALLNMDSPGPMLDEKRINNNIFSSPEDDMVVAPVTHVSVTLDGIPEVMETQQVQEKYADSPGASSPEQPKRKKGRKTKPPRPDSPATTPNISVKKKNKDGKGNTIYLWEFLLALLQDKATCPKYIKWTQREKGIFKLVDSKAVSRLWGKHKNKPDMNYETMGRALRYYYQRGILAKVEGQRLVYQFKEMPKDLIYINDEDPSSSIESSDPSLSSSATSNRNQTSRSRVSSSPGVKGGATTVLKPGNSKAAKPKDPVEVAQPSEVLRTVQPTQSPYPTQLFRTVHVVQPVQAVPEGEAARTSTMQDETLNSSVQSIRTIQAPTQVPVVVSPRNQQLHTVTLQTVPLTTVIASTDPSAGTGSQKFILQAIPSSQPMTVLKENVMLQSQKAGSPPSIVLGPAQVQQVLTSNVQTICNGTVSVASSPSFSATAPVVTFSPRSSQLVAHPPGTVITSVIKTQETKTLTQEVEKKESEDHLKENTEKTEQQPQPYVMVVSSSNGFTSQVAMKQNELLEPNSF
# Procedure, shortened: as §1
# EHF = target: T5, EHF (Homo sapiens, UniProt Q9NZC4 1-300); settings: protein: recombinant; tags: N-terminal GST; dsDNA, one strand shown
# T5 sequence: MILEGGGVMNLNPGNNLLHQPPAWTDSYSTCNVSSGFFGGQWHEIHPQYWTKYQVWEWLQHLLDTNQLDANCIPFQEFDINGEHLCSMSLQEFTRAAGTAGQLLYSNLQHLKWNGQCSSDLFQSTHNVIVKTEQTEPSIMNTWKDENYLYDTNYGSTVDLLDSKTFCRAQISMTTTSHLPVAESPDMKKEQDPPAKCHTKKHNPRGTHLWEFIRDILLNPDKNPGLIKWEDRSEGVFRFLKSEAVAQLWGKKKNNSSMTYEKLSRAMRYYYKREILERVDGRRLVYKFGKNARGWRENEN
# Procedure, shortened: as §1
# SPI1 = SPI1 (Homo sapiens, UniProt P17947 1-270); settings: protein: recombinant; tags: N-terminal GST; dsDNA, one strand shown
# Procedure, shortened: as §1
# SPIB = SPIB (Homo sapiens, UniProt Q01892 1-262); settings: protein: recombinant; tags: N-terminal GST; dsDNA, one strand shown
# Chain of SPIB (Q01892 whole entry): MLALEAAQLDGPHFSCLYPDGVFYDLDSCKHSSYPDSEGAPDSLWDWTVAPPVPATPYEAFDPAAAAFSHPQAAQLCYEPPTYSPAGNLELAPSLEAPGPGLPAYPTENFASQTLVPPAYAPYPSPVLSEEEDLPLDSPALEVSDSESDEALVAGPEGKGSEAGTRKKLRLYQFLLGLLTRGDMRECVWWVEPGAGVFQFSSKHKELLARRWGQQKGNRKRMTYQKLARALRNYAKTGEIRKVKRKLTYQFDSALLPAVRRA
# Procedure, shortened: as §1
# ELK3 = target: T6, ELK3 (Homo sapiens, UniProt P41970 1-407); settings: protein: recombinant; tags: N-terminal GST; dsDNA, one strand shown
# T6 sequence: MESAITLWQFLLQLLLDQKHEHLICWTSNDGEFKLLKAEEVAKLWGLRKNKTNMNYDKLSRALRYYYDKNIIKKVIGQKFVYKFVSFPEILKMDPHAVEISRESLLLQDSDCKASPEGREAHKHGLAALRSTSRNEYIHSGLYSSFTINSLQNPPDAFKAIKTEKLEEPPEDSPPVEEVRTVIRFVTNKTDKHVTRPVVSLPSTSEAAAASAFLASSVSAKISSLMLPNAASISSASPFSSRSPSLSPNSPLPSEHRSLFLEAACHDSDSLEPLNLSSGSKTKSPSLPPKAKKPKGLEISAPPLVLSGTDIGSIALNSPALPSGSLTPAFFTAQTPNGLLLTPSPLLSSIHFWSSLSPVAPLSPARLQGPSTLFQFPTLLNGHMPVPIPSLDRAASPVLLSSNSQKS
# Procedure, shortened: as §1
# FEV = target: T7, FEV (Homo sapiens, UniProt Q99581 1-238); settings: protein: recombinant; tags: N-terminal GST; dsDNA, one strand shown
# T7 sequence: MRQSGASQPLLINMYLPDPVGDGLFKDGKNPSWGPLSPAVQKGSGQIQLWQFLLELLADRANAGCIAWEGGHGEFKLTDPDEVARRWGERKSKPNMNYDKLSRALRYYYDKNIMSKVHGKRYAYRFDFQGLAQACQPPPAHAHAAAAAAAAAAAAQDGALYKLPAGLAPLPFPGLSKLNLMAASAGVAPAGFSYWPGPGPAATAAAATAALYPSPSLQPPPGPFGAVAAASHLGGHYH
# Procedure, shortened: as §1
# ETV5 = ETV5 (Homo sapiens, UniProt P41161 1-510); settings: protein: recombinant; tags: N-terminal GST; dsDNA, one strand shown
# Chain of ETV5 (P41161 whole entry): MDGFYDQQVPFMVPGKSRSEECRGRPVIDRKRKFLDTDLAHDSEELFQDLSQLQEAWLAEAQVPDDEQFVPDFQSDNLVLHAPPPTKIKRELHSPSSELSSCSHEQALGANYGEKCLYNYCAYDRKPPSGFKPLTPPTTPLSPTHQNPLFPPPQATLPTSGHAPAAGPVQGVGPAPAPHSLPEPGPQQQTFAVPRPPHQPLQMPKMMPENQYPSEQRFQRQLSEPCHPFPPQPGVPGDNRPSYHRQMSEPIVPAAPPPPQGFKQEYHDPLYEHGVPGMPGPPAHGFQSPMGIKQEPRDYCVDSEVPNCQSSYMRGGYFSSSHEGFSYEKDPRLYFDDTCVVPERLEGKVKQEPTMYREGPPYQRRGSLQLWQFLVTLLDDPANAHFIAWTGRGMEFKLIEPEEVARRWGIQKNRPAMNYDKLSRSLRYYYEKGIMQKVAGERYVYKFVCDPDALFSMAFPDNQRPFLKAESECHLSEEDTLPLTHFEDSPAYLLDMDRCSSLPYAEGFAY
# Procedure, shortened: as §1
# HSF1 = HSF1 (Homo sapiens, UniProt Q00613 1-529); settings: protein: recombinant; tags: N-terminal GST; chain copies: 3; dsDNA, one strand shown
# Chain of HSF1 (Q00613 whole entry): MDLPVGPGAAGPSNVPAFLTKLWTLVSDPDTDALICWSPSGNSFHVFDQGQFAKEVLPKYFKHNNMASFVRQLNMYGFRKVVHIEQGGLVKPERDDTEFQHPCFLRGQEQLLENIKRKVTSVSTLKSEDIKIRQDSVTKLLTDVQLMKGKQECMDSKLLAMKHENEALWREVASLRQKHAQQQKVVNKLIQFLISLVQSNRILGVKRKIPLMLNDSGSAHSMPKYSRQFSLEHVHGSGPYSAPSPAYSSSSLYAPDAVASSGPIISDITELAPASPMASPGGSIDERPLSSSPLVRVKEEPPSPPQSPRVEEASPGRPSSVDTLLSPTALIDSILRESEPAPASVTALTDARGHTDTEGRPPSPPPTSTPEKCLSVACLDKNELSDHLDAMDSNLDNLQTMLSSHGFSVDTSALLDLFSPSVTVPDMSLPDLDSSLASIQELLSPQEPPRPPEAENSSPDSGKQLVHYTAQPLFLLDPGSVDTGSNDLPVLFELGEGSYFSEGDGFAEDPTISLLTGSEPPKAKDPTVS
# Procedure, shortened: as §1
# SPIC = target: T8, SPIC (Homo sapiens, UniProt Q8N5J4 1-248); settings: protein: recombinant; tags: N-terminal GST; dsDNA, one strand shown
# T8 sequence: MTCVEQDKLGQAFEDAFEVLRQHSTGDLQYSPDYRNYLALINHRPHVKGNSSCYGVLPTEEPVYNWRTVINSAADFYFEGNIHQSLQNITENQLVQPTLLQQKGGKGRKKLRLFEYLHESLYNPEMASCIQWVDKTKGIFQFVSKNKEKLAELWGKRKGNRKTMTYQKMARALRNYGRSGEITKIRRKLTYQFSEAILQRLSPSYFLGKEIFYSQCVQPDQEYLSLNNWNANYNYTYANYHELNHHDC
# Procedure, shortened: as §1
# ELF4 = ELF4 (Homo sapiens, UniProt Q99607 1-663); settings: protein: recombinant; tags: N-terminal GST; dsDNA, one strand shown
# Chain of ELF4 (Q99607 whole entry): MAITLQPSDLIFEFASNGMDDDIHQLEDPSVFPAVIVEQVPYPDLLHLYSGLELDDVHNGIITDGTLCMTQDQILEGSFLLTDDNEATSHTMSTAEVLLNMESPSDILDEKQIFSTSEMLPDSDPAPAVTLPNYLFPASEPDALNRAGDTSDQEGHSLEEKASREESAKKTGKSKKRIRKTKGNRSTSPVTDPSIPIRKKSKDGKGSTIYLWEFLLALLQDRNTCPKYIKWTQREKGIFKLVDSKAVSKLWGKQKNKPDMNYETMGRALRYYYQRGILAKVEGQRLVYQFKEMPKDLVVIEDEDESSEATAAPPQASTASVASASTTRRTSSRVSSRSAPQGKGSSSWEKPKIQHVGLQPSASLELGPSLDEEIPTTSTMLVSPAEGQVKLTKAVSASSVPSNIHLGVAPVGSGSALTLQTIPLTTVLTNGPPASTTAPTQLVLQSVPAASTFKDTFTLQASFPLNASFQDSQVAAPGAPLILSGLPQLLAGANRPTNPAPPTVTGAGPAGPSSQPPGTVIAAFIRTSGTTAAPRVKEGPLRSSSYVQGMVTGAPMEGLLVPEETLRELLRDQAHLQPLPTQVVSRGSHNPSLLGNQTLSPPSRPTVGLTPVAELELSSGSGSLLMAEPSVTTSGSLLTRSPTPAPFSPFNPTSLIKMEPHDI
# Procedure, shortened: as §1
# ELK4 = target: T9, ELK4 (Homo sapiens, UniProt P28324-2 1-405); settings: protein: recombinant; tags: N-terminal GST; dsDNA, one strand shown
# T9 sequence: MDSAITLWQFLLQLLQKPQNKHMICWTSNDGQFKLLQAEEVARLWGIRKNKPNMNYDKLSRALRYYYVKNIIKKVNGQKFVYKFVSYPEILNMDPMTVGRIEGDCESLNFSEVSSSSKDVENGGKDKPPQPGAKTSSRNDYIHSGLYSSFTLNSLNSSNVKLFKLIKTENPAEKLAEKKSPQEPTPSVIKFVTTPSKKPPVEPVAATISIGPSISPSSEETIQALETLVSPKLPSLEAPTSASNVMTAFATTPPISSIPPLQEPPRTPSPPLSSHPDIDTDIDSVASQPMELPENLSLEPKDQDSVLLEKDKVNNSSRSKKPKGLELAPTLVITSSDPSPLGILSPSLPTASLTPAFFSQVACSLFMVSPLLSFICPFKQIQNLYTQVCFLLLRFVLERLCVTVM
# Procedure, shortened: as §1
# ETV2 = target: T10, ETV2 (Homo sapiens, UniProt O00321 1-342); settings: protein: recombinant; tags: N-terminal GST; dsDNA, one strand shown
# T10 sequence: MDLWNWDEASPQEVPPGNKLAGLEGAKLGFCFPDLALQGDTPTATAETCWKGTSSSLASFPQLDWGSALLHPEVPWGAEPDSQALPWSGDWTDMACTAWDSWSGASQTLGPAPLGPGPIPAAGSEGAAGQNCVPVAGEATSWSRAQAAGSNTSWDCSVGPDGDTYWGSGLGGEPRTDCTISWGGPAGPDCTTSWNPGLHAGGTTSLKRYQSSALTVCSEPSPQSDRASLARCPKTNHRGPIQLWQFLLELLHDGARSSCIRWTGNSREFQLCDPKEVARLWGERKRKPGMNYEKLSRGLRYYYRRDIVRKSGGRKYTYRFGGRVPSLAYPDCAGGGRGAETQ
# Procedure, shortened: as §1
# ELF3 = target: T11, ELF3 (Homo sapiens, UniProt P78545 1-371); settings: protein: recombinant; tags: N-terminal GST; dsDNA, one strand shown
# T11 sequence: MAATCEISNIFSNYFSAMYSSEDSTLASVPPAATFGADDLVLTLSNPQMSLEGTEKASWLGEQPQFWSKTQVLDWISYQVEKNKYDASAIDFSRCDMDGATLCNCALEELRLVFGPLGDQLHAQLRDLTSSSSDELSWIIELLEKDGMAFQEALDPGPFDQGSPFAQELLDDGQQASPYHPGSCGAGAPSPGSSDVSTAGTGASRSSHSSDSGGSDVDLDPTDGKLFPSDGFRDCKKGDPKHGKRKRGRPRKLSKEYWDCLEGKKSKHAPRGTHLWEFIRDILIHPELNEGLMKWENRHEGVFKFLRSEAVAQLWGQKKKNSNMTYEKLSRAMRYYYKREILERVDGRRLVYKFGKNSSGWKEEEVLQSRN
# Procedure, shortened: as §1
# CRX = CRX (Homo sapiens, UniProt O43186 1-299); settings: protein: recombinant; tags: N-terminal GST; dsDNA, one strand shown
# Chain of CRX (O43186 whole entry): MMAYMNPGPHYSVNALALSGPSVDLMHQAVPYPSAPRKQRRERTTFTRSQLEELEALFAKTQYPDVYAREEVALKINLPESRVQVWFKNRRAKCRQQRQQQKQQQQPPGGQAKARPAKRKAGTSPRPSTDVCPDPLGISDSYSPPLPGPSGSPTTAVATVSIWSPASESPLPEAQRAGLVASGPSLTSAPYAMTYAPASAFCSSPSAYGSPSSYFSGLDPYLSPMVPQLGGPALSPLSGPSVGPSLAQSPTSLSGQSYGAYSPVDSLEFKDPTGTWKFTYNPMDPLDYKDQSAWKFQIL
# Procedure, shortened: as §1
# ETV1 = ETV1 (Homo sapiens, UniProt P50549 1-477); settings: protein: recombinant; tags: N-terminal GST; dsDNA, one strand shown
# Chain of ETV1 (P50549 whole entry): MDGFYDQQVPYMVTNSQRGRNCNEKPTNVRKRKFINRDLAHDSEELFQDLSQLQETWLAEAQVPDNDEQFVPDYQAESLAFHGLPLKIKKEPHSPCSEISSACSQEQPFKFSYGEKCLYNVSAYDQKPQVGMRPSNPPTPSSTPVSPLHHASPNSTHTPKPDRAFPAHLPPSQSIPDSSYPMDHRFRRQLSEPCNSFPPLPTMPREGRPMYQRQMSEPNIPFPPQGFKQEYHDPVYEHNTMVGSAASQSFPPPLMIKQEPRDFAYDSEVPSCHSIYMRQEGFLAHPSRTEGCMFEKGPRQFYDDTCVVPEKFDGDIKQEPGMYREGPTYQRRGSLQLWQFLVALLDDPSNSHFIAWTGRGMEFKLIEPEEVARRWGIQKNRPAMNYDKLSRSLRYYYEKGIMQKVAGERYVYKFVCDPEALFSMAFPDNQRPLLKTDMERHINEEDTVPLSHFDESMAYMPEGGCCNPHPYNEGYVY
# Procedure, shortened: as §1
sequence,measurement,setting,value
TAATTA,binding signal,FLI1,"1.24 fold enrichment (6-mer frequency, TF over GST control)"
same,binding signal,ELK1,"1.2 fold enrichment (6-mer frequency, TF over GST control)"
same,binding signal,GABPA,"1.23 fold enrichment (6-mer frequency, TF over GST control)"
same,binding signal,ERG,"1.3 fold enrichment (6-mer frequency, TF over GST control)"
same,binding signal,ELF1,"1.3 fold enrichment (6-mer frequency, TF over GST control)"
same,binding signal,EHF,"1.22 fold enrichment (6-mer frequency, TF over GST control)"
same,binding signal,SPI1,"1.25 fold enrichment (6-mer frequency, TF over GST control)"
same,binding signal,SPIB,"1.27 fold enrichment (6-mer frequency, TF over GST control)"
same,binding signal,ELK3,"1.24 fold enrichment (6-mer frequency, TF over GST control)"
same,binding signal,FEV,"1.22 fold enrichment (6-mer frequency, TF over GST control)"
same,binding signal,ETV5,"1.31 fold enrichment (6-mer frequency, TF over GST control)"
same,binding signal,HSF1,"1.81 fold enrichment (6-mer frequency, TF over GST control)"
same,binding signal,SPIC,"1.4 fold enrichment (6-mer frequency, TF over GST control)"
same,binding signal,ELF4,"1.23 fold enrichment (6-mer frequency, TF over GST control)"
same,binding signal,ELK4,"1.17 fold enrichment (6-mer frequency, TF over GST control)"
same,binding signal,ETV2,"1.35 fold enrichment (6-mer frequency, TF over GST control)"
same,binding signal,ELF3,"1.3 fold enrichment (6-mer frequency, TF over GST control)"
same,binding signal,CRX,"2.74 fold enrichment (6-mer frequency, TF over GST control)"
same,binding signal,ETV1,"1.33 fold enrichment (6-mer frequency, TF over GST control)"
